The record followed here is PubChem BioAssay (NCATS).

Assay [1] concerns the target Aldehyde dehydrogenase, mitochondrial (Homo sapiens) (UniProt P05091). Put plainly: qHTS for Inhibitors of the Aldehyde Dehydrogenase Family (ALDH2) Primary screen (AID 2061308). Further: nearly all actives have a fitted effect of over 55% in size. In general terms: In qHTS, concentration-response curves come from the screen itself.
Assay [2] has as its target Retinaldehyde dehydrogenase 3 (Homo sapiens) (UniProt P47895). Put plainly: qHTS for Inhibitors of the Aldehyde Dehydrogenase Family (ALDH1A3) Primary screen (AID 2061315).

Records with an inconclusive call do not appear. Entries that show only a call come without a potency. Active and inactive are the calls of the source. The call rests on the fitted dose curve; in most records, active means well fitted curve in the direction sought with a large enough effect; inconclusive means small, poorly fitted or top-dose-only effect, or another doubt; inactive means no such curve, though single readings can be large; an effect the other way counts as inactive or inconclusive.

Take `NC[C@@H](O)c1ccc(O)c(O)c1`: the Potency entry in assay [1] and in assay [2] was “inactive” throughout.
For the compound `O=C1c2ccccc2C(=O)N1c1ccccn1`, the Potency result in assay [1] and in assay [2] was “inactive” in each case.
Take `CCc1ccc(NC(=O)c2[nH]c(C)c(C(C)=O)c2C)cc1S(=O)(=O)Nc1ccc(C#N)cc1`: the Potency entry in assay [1] and in assay [2] was “inactive” throughout.
As to `COc1ccc(C2Nc3ccccc3C(=O)N2Cc2ccc3c(c2)OCO3)cc1COc1c(C)cc(NC(C)=O)cc1C` (stereo unspecified), the Potency result in assay [1] and in assay [2] was “inactive” throughout.
Regarding `O=[S+]([O-])(Nc1ccccc1)c1ccc(NCc2cccc(C(F)(F)F)c2Cl)cc1`, the Potency result in assay [1] and in assay [2] was “inactive” throughout.
Take `COc1ccc(/C=C2/C(=O)Nc3ccccc32)cc1O`: the Potency result in assay [1] and in assay [2] was “inactive” in each case.
For the compound `CC(=O)c1cc2c(s1)c1cnn(Cc3ccccc3F)c(=O)c1n2C`, the Potency entry in assay [1] and in assay [2] was “inactive” throughout.
As for `Cc1cc2c(s1)c1cnn(Cc3ccccc3)c(=O)c1n2C`, the Potency entry in assay [1] and in assay [2] was “inactive” in each case.
In the case of `C=CCNc1oc(-c2ccc(F)cc2)nc1C#N`, the Potency result in assay [1] and in assay [2] was “inactive” in each case.
Take `Cc1ccc(-c2ccnn(CC(=O)N(C)C(C)c3ccco3)c2=O)cc1` (stereo unspecified): the Potency result in assay [1] and in assay [2] was “inactive” throughout.
`Cc1ccc(C(=O)Nc2ccccc2C(=O)Nc2nc(-c3ccccc3)cs2)cc1`: the Potency entry in assay [1] and in assay [2] was “inactive” each time.
Consider `CC(C)c1ccccc1-c1ncc(F)c(NC2(c3ccc(-c4cccnc4)cc3)CC2)n1`, for which the Potency result in assay [1] and in assay [2] was “inactive” in each case.
Turning to `O=c1c2ccccc2nc2sc(Nc3ccc4c(c3)CNC4)nn12`, the Potency entry in assay [1] and in assay [2] was “inactive” throughout.
Take `CCN(CC)CCCC(C)n1c(-c2ccccc2)nc2c(N(CCOC)CCOC)nc(C)nc21` (stereo unspecified): the Potency entry in assay [1] and in assay [2] was “inactive” in each case.
On to `Cc1occc1CNc1ncnc2ccc(-c3ccc4c(c3)OCO4)cc12`, for which the Potency result in assay [1] and in assay [2] was “inactive” throughout.
On to `CC(C)(C)c1ccccc1Nc1nc(C#N)nc(NC2CCCC2)n1`, for which the Potency result in assay [1] and in assay [2] was “inactive” throughout.
As for `CCOc1ccc(CCNC(=O)c2cc3sccc3n2Cc2ccccn2)cc1OCC`, the Potency entry in assay [1] and in assay [2] was “inactive” in each case.
`COc1ccc(OC)c(Nc2nn3c(=O)c4ccccc4nc3s2)c1`: the Potency entry in assay [1] and in assay [2] was “inactive” throughout.
In the case of `C=C(C)C(=O)O[C@H]1CC2=CC(C/C(C)=C\[C@H]3OC(=O)C(=C)[C@H]13)OC2=O` (stereo partly specified), the Potency entry in assay [1] and in assay [2] was “inactive” throughout.
Regarding `Cc1noc(-c2sc3c(c2-c2nc4ccccc4s2)CCNC3)n1`, the Potency entry in assay [1] and in assay [2] was “inactive” each time.
Regarding `O=C1c2ccccc2C(=O)N1c1cc(=O)c2ccccc2[nH]1`, the Potency result in assay [1] and in assay [2] was “inactive” throughout.
`CCOc1ccc(C(=O)Nc2ccc(-c3nn[nH]n3)cc2)cc1[N+](=O)[O-]`: the Potency entry in assay [1] and in assay [2] was “inactive” each time.
With `COc1cccc(-c2ccc3ncnc(NCc4ccc5c(c4)OCO5)c3c2)c1`, the Potency entry in assay [1] and in assay [2] was “inactive” throughout.
In the case of `CC1=C(C(=O)Nc2nc3ccccc3s2)C2(CCCC2)N=C(Nc2nc3ccccc3o2)N1`, the Potency result in assay [1] and in assay [2] was “inactive” each time.
Regarding `O=C1CCCC2=C1C(c1[nH]ncc1Cl)N=C(Nc1nc3cc([S+](=O)([O-])N4CCCC4)ccc3o1)N2` (stereo unspecified), the Potency result in assay [1] and in assay [2] was “inactive” throughout.
For the compound `COc1ccc(C2=Nn3c(nnc3-c3ccccc3Cl)SC2)cc1OC1CCOC1` (stereo unspecified), the Potency result in assay [1] and in assay [2] was “inactive” each time.
For `Cc1cc(NC(=O)Nc2cccc(-c3ccncc3)n2)ccc1Cl`, the Potency result in assay [1] and in assay [2] was “inactive” throughout.
`O=c1c2ccc(Cl)cc2nc2sc(Nc3ccc4c(c3)CCC4)nn12`: the Potency entry in assay [1] and in assay [2] was “inactive” in each case.
Take `Cc1cc(N[S+](=O)([O-])c2cc3c(cc2Cl)CCC(=O)N3)ccc1Cl`: the Potency entry in assay [1] and in assay [2] was “inactive” throughout.
With `C[C@@H]1CN(S(=O)(=O)c2c(F)cccc2F)CCN1S(=O)(=O)c1ccc2c(c1)OCCO2`, the Potency entry in assay [1] and in assay [2] was “inactive” each time.
As for `Cc1cc(C)nc(NC(=S)N2CCN(c3ccc4nncn4c3)CC2)c1`, the Potency result in assay [1] and in assay [2] was “inactive” in each case.
With `O=S(=O)(NCC1CN(S(=O)(=O)c2c(F)cccc2F)C1)c1ccc2c(c1)OCCO2`, the Potency entry in assay [1] and in assay [2] was “inactive” in each case.
Regarding `CCOC(=O)C1CCN(C(=O)C(C)(C)NC(=O)Nc2ccc3sccc3c2)CC1`, the Potency entry in assay [1] and in assay [2] was “inactive” in each case.
In the case of `Cc1cccc(C)c1-n1c(SCC(=O)Nc2ccc(C(=O)O)cc2)nnc1-c1ccc([S+](=O)([O-])N2CCCC2)cc1`, the Potency result in assay [1] and in assay [2] was “inactive” each time.
Take `Cc1cc(C)nc(NC(=S)N2CCN(c3ccc(F)cc3F)CC2)c1`: the Potency result in assay [1] and in assay [2] was “inactive” each time.
As for `Cn1nnnc1Sc1ncnc2scc(-c3ccc(F)cc3)c12`, the Potency result in assay [1] and in assay [2] was “inactive” throughout.
For `Cc1ccc(-n2c(=O)ccc(=O)n2CC(=O)N(C)C(C)c2ccco2)cc1` (stereo unspecified), the Potency result in assay [1] and in assay [2] was “inactive” each time.
Turning to `COC(=O)c1cc2c(C(F)(F)F)cc(-c3ccccc3)cc2n1O`, the Potency result in assay [1] and in assay [2] was “inactive” in each case.
As for `CC[C@]1(O)C[C@H]2CN(CCC3C(=Nc4ccccc43)[C@@](C(=O)OC)(c3cc4c(cc3OC)N(C)[C@H]3[C@@](O)(C(N)=O)[C@H](O)[C@]5(CC)C=CCN6CC[C@]43[C@@H]65)C2)C1` (stereo partly specified), the Potency result in assay [1] and in assay [2] was “inactive” throughout.
On to `Cc1cc2c(s1)c1cnn(Cc3c(F)ccc(Cl)c3F)c(=O)c1n2C`, for which the Potency result in assay [1] and in assay [2] was “inactive” in each case.
For `COc1ccc(-c2csc3ncnc(Sc4nnnn4C)c23)cc1`, the Potency entry in assay [1] and in assay [2] was “inactive” throughout.
For `CCC(O)(c1nnc(NCc2ccc3c(-c4ccc(F)cc4)cc(=O)oc3c2)o1)C(F)(F)F` (stereo unspecified), the Potency entry in assay [1] and in assay [2] was “inactive” in each case.
Take `Cc1ccc(-c2nc(NCC(=O)Nc3cccc(C(=O)O)c3)c3ccccc3n2)cc1`: the Potency result in assay [1] and in assay [2] was “inactive” each time.
